Source: PubChem (National Center for Advancing Translational Sciences (NCATS))
NPC1 prom act = NPC1 promoter activation | Potency, µM (doses to about 9.22 µM), inactives show top-dose activation, hits mostly activators | actives 2.4% (n = 320,000) | Huh7 NPC1 promoter luciferase reporter, 24 h; also: % of control where 0% means no effect; nearly all actives have a fitted effect of over 60% in size
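Huh7 cells stably carrying NPC1 promoter–luciferase, plated in Opti-MEM with 10% FBS for 2 h, were exposed to compound in DMSO for 24 h at 37 °C; luciferase reagent was added for 10 min and luminescence read.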
SMN2 splice up = enhancers of SMN2 splice variant expression | HEK293 SMN2-luciferase splicing reporter, luminescence, 30-36 h | Potency, µM (doses to about 46.1 µM), inactives show at the top dose activity change, positive = activation, usual class: activators | actives 2.8% (n = 210,000); also: % of control where 0% means no effect; nearly all actives have a fitted effect of over 55% in size
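HEK293 cells carry an SMN2 […]–luciferase reporter in which exon 7 inclusion puts luciferase in frame. Cells were plated 10-12 h before compound addition, then incubated 30-36 h at 37C. ONE-Glo luminescence was read; sodium butyrate at 4.5 mM final served as control.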
Rab9 promoter act = activates the Rab9 promoter. Potency, µM (titrated, usually from 9.22 µM), inactives show at the highest dose activation, negative = inhibition, actives largely listed as activators. actives 2.8% (n = 320,000). Huh7 Rab9 promoter-luciferase reporter, luminescence, 24 h; also: % of control where 0% means no effect; nearly all actives have a fitted effect of over 60% in size
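Rab9 promoter-driven luciferase in stably transfected Huh7 cells; 1500 cells/well rested 2 h, exposed to compound in DMSO for 24 h at 37 °C, 5% CO2. Luminescence read 10 min after adding luciferase reagent at ambient temperature.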
FLuc counter = firefly luciferase modulation, counter-screen for miR-21 project | P08659 | purified FLuc, Km substrates, luminescence inhibition | Potency, µM (top dose mostly 57.5 µM), inactives show at the top dose activity change, negative = inhibition, actives largely listed as inhibitors | actives 6.9% (n = 360,000);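 also: plate controls were vehicle for no effect and reference inhibitor for full effect; nearly all actives have a fitted effect of over 55% in size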
Target sequence (P08659 whole entry, looked up): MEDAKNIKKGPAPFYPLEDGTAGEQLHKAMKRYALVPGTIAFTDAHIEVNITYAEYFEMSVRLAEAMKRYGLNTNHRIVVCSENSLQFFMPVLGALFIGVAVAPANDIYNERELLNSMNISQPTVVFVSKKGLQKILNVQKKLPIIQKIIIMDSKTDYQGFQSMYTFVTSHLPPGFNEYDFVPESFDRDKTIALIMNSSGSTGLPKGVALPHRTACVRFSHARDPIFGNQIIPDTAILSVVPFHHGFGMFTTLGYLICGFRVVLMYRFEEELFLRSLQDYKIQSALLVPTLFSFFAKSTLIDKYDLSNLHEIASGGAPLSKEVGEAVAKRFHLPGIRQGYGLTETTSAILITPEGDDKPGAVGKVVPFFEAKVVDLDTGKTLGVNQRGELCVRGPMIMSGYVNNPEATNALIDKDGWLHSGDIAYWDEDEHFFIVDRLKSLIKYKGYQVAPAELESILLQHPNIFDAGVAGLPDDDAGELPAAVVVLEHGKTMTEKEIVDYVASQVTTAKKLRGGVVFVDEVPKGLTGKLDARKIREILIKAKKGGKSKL
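Biochemical qHTS of compounds, final roughly 60 µM downward over six points, against 10 nM purified firefly luciferase using Km concentrations of substrates (10 uM D-luciferin, 10 uM ATP) in Tris acetate pH 7.5 buffer; luminescence output.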
ELG1 genotoxic = genotoxicity induction in ELG1-luciferase HEK293T cells. actives 1.3% (n = 330,000). Potency, µM (doses to about 46 µM), without a hit: at the highest dose activity change, positive = activation, usual class: activators. HEK293T ELG1-luciferase reporter, luminescence, 16 h. AID 504466; also: % of control where 0% means no effect; nearly all actives have a fitted effect of over 60% in size
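Genotoxic stress is detected as increased luminescence from luciferase-tagged ELG1 in HEK293T cells, measured with ONE-Glo after a 16 hr treatment at 37 °C.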
ELG1 DNA repair = blocks ELG1-dependent DNA repair in HEK293T cells; HEK293T ELG1-luciferase reporter, luminescence, 16 h; DNA damage induced by 5-fluorouridine; Potency, µM (highest dose often 46.1 µM), for inactives: top-dose activity change, negative = inhibition, usual class: inhibitors; actives 2.3% (n = 330,000); AID 504467; also: % is scaled to controls: 0 for no effect and ±100 for the full control effect; nearly all actives have a fitted effect of over 55% in size
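HEK293T cells expressing luciferase-tagged ELG1 (2,000/well) received 5-Fluorouridine plus compound or DMSO for 16 hr at 37 °C. Luciferase was read by ONE-Glo luminescence after 30 min at room temperature.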
* marks the source's active call; other numbers are inactive results. The list is not random: actives were taken first. Their share in the collection is about 9.2%. Calls follow the shape of the dose curve; as a rule, active = well fitted curve in the direction sought with a large enough effect; inconclusive = small, poorly fitted or top-dose-only effect, or another doubt; inactive = no such curve, though single readings can be large; an effect the other way counts as inactive or inconclusive. Potency is read from the fitted curve at half-maximal effect.

What do the screens show for `Oc1ccc(-c2csc(Nc3ncccn3)n2)c(O)c1`?
NPC1 prom act: 3.2µM*; SMN2 splice up: 11µM*; Rab9 promoter act: 1.1µM*; FLuc counter: 3µM*; ELG1 genotoxic: 7.3µM*; ELG1 DNA repair: inconclusive

Results for Cn1nc(-c2ccccc2F)c2cc(C(=O)NCc3ccc(Cl)cc3)sc21 ?
SMN2 splice up: 6%; FLuc counter: -6%

Results for Cc1ccc(-n2ncc3c(=O)n(CC(=O)N4CCCc5ccccc54)cnc32)cc1C ?
NPC1 prom act: 1%; SMN2 splice up: -53%; Rab9 promoter act: 0%; FLuc counter: 4%; ELG1 genotoxic: -6%; ELG1 DNA repair: 23µM*

Results for Cc1nn(Cc2c(Cl)cccc2Cl)c(C)c1NC(=O)/C=C/c1cnn(C)c1C ?
NPC1 prom act: -4%; SMN2 splice up: -21%; Rab9 promoter act: 3%; FLuc counter: -1%; ELG1 genotoxic: -1%; ELG1 DNA repair: inconclusive

What do the screens show for `COc1ccc(C(=O)NOCc2ccccc2)cc1`?
NPC1 prom act: inconclusive; Rab9 promoter act: inconclusive; FLuc counter: 1.9µM*; ELG1 genotoxic: inconclusive; ELG1 DNA repair: inconclusive

How did COc1ccc(NC(=O)c2ccccc2NC(=O)NC2CCCCC2)cc1 do in these assays?
NPC1 prom act: 21%; SMN2 splice up: 20%; Rab9 promoter act: 18%; FLuc counter: 5.4µM*; ELG1 genotoxic: 4%; ELG1 DNA repair: inconclusive

How did COc1cccc(NC(=O)CSc2nc3n[nH]c(C)c3c(=N)n2-c2cccc(OC)c2)c1 do in these assays?
NPC1 prom act: 1%; SMN2 splice up: 13%; Rab9 promoter act: -1%; FLuc counter: 2%; ELG1 genotoxic: -7%; ELG1 DNA repair: inconclusive

What do the screens show for `CCOC(=O)c1cnc2c([N+](=O)[O-])cnn2c1C`?
NPC1 prom act: 8%; SMN2 splice up: 10%; Rab9 promoter act: -1%; FLuc counter: -4%; ELG1 genotoxic: -2%; ELG1 DNA repair: 15%

What do the screens show for `CC(=O)Cc1nsc(NC(=O)c2ccc(-c3cccc(Cl)c3)o2)n1`?
NPC1 prom act: 2%; SMN2 splice up: 20%; Rab9 promoter act: 0%; FLuc counter: 11µM*; ELG1 genotoxic: -2%; ELG1 DNA repair: -28%

Results for Cc1ccc(NC(=O)c2nc[nH]c2C(=O)NCc2ccccc2)cc1 ?
NPC1 prom act: -1%; Rab9 promoter act: 0%; FLuc counter: 0%; ELG1 genotoxic: -4%; ELG1 DNA repair: -25%

How did COc1cc(C)ccc1OCc1cc(C(=O)NCc2ccncc2)no1 do in these assays?
NPC1 prom act: 2.8µM*; Rab9 promoter act: 2µM*; FLuc counter: 12µM*; ELG1 genotoxic: 18µM*; ELG1 DNA repair: inconclusive

What do the screens show for `COc1ccc(CCN(/C=C2\Sc3ccccc3C2=O)C(C)=O)cc1OC`?
NPC1 prom act: -5%; Rab9 promoter act: -3%; FLuc counter: 27µM*; ELG1 genotoxic: 0%; ELG1 DNA repair: inconclusive

How did COc1ccc(NC(=O)c2cccc(N3C(=O)C4C5C=CC(C6CC56)C4C3=O)c2)cc1 (stereo not drawn) do in these assays?
NPC1 prom act: -3%; Rab9 promoter act: -4%; FLuc counter: 5%; ELG1 genotoxic: -23%; ELG1 DNA repair: 23µM*

How did COc1cccc(NC(=O)CNC(=O)Cn2cnc3sc(C)c(C)c3c2=O)c1 do in these assays?
NPC1 prom act: 0%; Rab9 promoter act: 0%; FLuc counter: 3%; ELG1 genotoxic: 3%; ELG1 DNA repair: -8%

What do the screens show for `O=C(NC1CCCCCC1)C(=O)NC1CC1`?
NPC1 prom act: 12%; Rab9 promoter act: 15%; FLuc counter: -8%; ELG1 genotoxic: 1%; ELG1 DNA repair: 19%

What do the screens show for `Cn1c(SCC#N)nnc1-c1ccc2c(c1)OCO2`?
NPC1 prom act: -1%; SMN2 splice up: -9%; Rab9 promoter act: -3%; FLuc counter: 0%; ELG1 genotoxic: 4%; ELG1 DNA repair: 1%

How did COc1cccc(C(=O)Nc2ccc3nc4n(c(=O)c3c2)CCCC4)c1 do in these assays?
NPC1 prom act: 26%; Rab9 promoter act: inconclusive; FLuc counter: 17µM*; ELG1 genotoxic: 0%; ELG1 DNA repair: inconclusive

Results for Oc1cc2c(cc1CN1CCN(c3ncccn3)CC1)OCO2 ?
NPC1 prom act: 2%; Rab9 promoter act: -1%; FLuc counter: 1%; ELG1 genotoxic: 1%; ELG1 DNA repair: 11%

What do the screens show for `COc1ccc(S(=O)(=O)N2CCc3ccccc32)cc1[N+](=O)[O-]`?
NPC1 prom act: -1%; Rab9 promoter act: -10%; FLuc counter: 1%; ELG1 genotoxic: -7%; ELG1 DNA repair: 6.5µM*

What do the screens show for `Cc1ccc(C#CC[N+]2(CC#Cc3ccc(C)cc3)CCCCC2)cc1`?
NPC1 prom act: -31%; SMN2 splice up: -52%; Rab9 promoter act: -27%; FLuc counter: -1%; ELG1 genotoxic: -10%; ELG1 DNA repair: 12µM*

Results for CC1=C(C#N)C(=O)N(C2CCS(=O)(=O)C2)C(=O)/C1=C\c1ccc(C)o1 (stereo not drawn) ?
NPC1 prom act: 29%; Rab9 promoter act: 20%; FLuc counter: inconclusive; ELG1 genotoxic: 0%; ELG1 DNA repair: 3%

How did COc1ccc(C(=O)Nc2cc(C(C)=O)c(/C=C/N(C)C)oc2=O)cc1 do in these assays?
NPC1 prom act: -3%; SMN2 splice up: -5%; Rab9 promoter act: 4%; FLuc counter: inconclusive; ELG1 genotoxic: 0%; ELG1 DNA repair: -7%

How did CC(=O)Oc1ccc2c(=O)c(-c3nc4ccccc4s3)coc2c1 do in these assays?
NPC1 prom act: 1.3µM*; SMN2 splice up: 13µM*; Rab9 promoter act: 1.3µM*; FLuc counter: 1.1µM*; ELG1 genotoxic: inconclusive; ELG1 DNA repair: inconclusive

Results for CCc1ccc(NC(=O)c2cnn(-c3c(C)cccc3C)c2C2CCN(C(=O)OC(C)(C)C)CC2)cc1 ?
FLuc counter: 4%

What do the screens show for `CCOCCCNC(=O)c1ccc2c(c1)NC(=O)C(CS(=O)(=O)Cc1ccc(F)cc1Cl)N2` (stereo not drawn)?
FLuc counter: -7%

How did O=C(O)c1ccc(CSc2nc3ccccc3[nH]2)cc1 do in these assays?
NPC1 prom act: 2%; Rab9 promoter act: 0%; FLuc counter: 17µM*; ELG1 genotoxic: 8%; ELG1 DNA repair: 17%

How did O=C(Nc1ccc2ccccc2c1)c1cccc([N+](=O)[O-])c1 do in these assays?
NPC1 prom act: inconclusive; Rab9 promoter act: inconclusive; FLuc counter: 12µM*; ELG1 genotoxic: inconclusive; ELG1 DNA repair: inconclusive
